# A selection: hits, their analogues and other compounds. The true share with any hit is near 2.9%.
# PI5P4K alpha inh: qHTS for Inhibitors of phosphatidylinositol 5-phosphate 4-kinase (PI5P4K) | hit rate 1.2% among 330,000 | max response, % | PI5P4Kalpha enzyme, ADP-Glo luminescence, 60 min; stronger effect = lower value; active means max response of -50% or lower; inconclusive means between -30% and -50%; inactive means -30% or higher; further: value at the top dose of about 77 µM; on the % scale 0 is the no-effect control and ±100 the full control effect
#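 PI5P4Kalpha ADP-Glo assay; 5 microM ATP final; 60 min RT reaction; HEPES pH 7.4/EGTA/CHAPS, 5% DMSO; controls lacking substrate or enzyme; luminescent end-point.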
# Pol kappa inh: qHTS for Inhibitors of Polymerase Kappa; AID 588579, 2011; purified Pol kappa, fluorescent DNA synthesis assay, 10 min; hit rate 0.53% among 400,000; Potency, µM (doses to about 107 µM), for the others: at the top dose activity, negative = inhibition, hits mostly inhibitors; DNA polymerase kappa (Homo sapiens), Q9UBT6; further: potency means the concentration at half of the fitted maximal effect; on the % scale 0 is the no-effect control and ±100 the full control effect
# Target sequence (Q9UBT6 whole entry, looked up): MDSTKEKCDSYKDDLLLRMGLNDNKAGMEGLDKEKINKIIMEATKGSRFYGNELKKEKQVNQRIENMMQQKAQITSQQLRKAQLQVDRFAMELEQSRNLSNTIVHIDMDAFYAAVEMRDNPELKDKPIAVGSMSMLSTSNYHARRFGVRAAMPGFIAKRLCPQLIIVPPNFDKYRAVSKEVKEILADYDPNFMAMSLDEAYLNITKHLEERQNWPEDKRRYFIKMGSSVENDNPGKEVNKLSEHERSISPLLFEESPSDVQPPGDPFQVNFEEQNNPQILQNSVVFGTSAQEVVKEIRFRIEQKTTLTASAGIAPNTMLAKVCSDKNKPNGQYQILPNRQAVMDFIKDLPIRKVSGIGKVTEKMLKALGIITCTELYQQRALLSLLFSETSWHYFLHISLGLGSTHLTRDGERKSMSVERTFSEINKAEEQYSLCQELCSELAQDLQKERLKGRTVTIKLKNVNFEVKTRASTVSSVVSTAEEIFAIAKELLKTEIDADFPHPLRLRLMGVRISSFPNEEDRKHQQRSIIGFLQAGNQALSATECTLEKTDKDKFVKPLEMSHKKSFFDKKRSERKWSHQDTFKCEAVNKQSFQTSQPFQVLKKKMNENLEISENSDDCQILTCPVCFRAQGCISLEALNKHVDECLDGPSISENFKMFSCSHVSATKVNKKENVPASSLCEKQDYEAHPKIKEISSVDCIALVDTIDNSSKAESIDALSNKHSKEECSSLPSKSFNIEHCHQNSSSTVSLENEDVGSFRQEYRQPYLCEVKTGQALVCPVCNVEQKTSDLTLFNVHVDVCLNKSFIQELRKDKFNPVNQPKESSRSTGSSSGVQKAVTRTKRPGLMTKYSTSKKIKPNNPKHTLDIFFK
#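 Inhibition of 10 nM Pol kappa is measured by a fluorescent read-out at 0 and 10 min following addition of 50 nM substrate (final), with a 15-min room-temperature compound preincubation.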
# 12-LOX inh: Primary qHTS assay for inhibitors of human arachidonate 12S-lipoxygenase (ALOX12): Round 2; Polyunsaturated fatty acid lipoxygenase ALOX12 (Homo sapiens), P18054; purified 12hLO, xylenol orange hydroperoxide absorbance; Potency, µM (titrated, usually from 108 µM), for inactives: top-dose activity change, negative = inhibition, actives largely listed as inhibitors; hit rate 1.1% among 580,000; AID 1671190, 2021; further: potency means the concentration at half of the fitted maximal effect; on the % scale 0 is the no-effect control and ±100 the full control effect
#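 Purified human 12hLO at 150 nM in 25 mM Hepes, 0.01% Triton X-100, pH 7.0, preincubated 15 min at room temperature with compound. Reaction started with 40 uM arachidonic acid, 30 min at room temperature. Hydroperoxide measured by Fe-xylenol orange, 573/405 nm absorbance ratio.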
# POLB inh: qHTS Assay for Inhibitors of DNA Polymerase Beta | Pol beta primer extension/strand displacement, fluorescence kinetic | P06746 | Potency, µM (highest dose often 114 µM), inactives show top-dose activity change, negative = inhibition, actives largely listed as inhibitors | hit rate 1.3% among 340,000; further: potency means the concentration at half of the fitted maximal effect; on the % scale 0 is the no-effect control and ±100 the full control effect
#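 Preincubation: enzyme (10 nM) with compound, 15 min, RT. Reaction: substrate added to 50 nM final. Reads: 0 and 10 min. Analysis: normalized, Hill fit.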
# Pol eta inh: qHTS for Inhibitors of Polymerase Eta; recombinant Pol eta, fluorescent DNA replication assay; hit rate 1.2% among 390,000; AID 588591, 2011; Potency, µM (series often up to 114 µM), inactives show top-dose activity change, negative = inhibition, usual class: inhibitors; DNA polymerase eta (Homo sapiens), Q9Y253; further: potency means the concentration at half of the fitted maximal effect; on the % scale 0 is the no-effect control and ±100 the full control effect
#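 Fluorescent replication assay: 50 nM final substrate added after a 15 min room-temperature compound preincubation with 10 nM enzyme. Signal taken at 0 min and again at 10 min.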
# POLI inh: qHTS for Inhibitors of Polymerase Iota; Pol iota fluorescent replication assay, 10 min; AID 588590, 2011; DNA polymerase iota (Homo sapiens), Q9UNA4; Potency, µM (highest dose often 115 µM), for inactives: at the top dose activity, negative = inhibition, most hits filed as inhibitors; hit rate 1% among 390,000; further: potency means the concentration at half of the fitted maximal effect
#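 Pol iota at 10 nM preincubated 15 min with compounds at room temperature; reaction started with fluorescent substrate, 50 nM final. Fluorescence read kinetically at 0 and 10 min; buffer-only wells as negative control.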
# * = called active by the depositor; ? = inconclusive; . = not tested or not shown; [ ] = dose if it differs, or a comment. Unless noted, the call rests on the fitted dose curve; in most records, active means well fitted inhibition curve with a large enough effect; inconclusive means small, poorly fitted or top-dose-only effect, or another doubt; inactive means no such curve, though single readings can be large or run the other way.
SMILES,PI5P4K alpha inh,Pol kappa inh,12-LOX inh,POLB inh,Pol eta inh,POLI inh
CCOc1cccc(CNc2nn[nH]n2)c1OCc1ccccc1,.,.,-12.7%,.,.,.
Cc1nnc(NC(=O)CSc2nnc3c(n2)[nH]c2ccccc23)s1,.,-7.4%,?,13.6%,10.8%,-22.3%
CCC1CCCCN1C(=O)CSc1nc2ncccc2[nH]1 (centres undefined),-0.4,25.1µM*,0.5%,45.2%,-11.7%,?
CCN1c2cc(C(=O)Nc3ccc(-n4ccnc4)cc3)ccc2C(=O)N2CCCCCC21 (centres undefined),.,.,57.4%,.,.,.
CCOC(=O)C1=C(CN(CCOC)Cc2ccco2)NC(=O)NC1c1ccc(C)cc1 (centres undefined),.,.,-17.6%,.,.,.
Cc1ccc(CN(C)C(=O)c2cc(COc3cccc(C(F)(F)F)c3)on2)o1,-11.6,-5.1%,39.8µM*,-16.5%,-15.2%,?
Cc1ccc(-c2onc3ccc(-c4cc(C(=O)O)c5cc(Br)ccc5n4)cc23)cc1,.,.,7.94µM*,.,.,.
CCOC(=O)C1CCN(c2c(NCCCN(CC)c3ccccc3)c(=O)c2=O)CC1,.,-24.4%,20.6%,0.2%,2.4%,-18.0%
COc1ccc(/C=N/c2nc3ccccc3n2C)cc1OC,.,1.4%,21.3%,79.4µM*,-13.1%,19.0%
O=C(CCC(=O)N1CCN(c2ccc(F)cc2)CC1)N1CCN(c2ccc(F)cc2)CC1,-4.6,2.6%,1.78µM*,25.5%,-21.1%,19.2%
Cc1c(C)c2cc(Cl)c(OC(C)C(=O)NCc3cccnc3)cc2oc1=O (centres undefined),.,.,-1.3%,.,.,.
CCCCCCCC/C=C\CCCCCCCCCCCC(=O)O,.,10.6µM*,.,.,.,.
Cc1ccc(CNC(=O)CCCc2nc3ccccc3o2)cc1,.,.,-3.7%,.,.,.
Cc1ccc(OCCC(=O)NNC(=O)c2nn(C)c(=O)c3ccccc23)cc1,-1.5,-7.6%,1.5%,.,-19.2%,15.5%
N#CC1=C(S)N(c2ccccc2)C(c2ccc(-c3cc(Cl)ccc3Cl)o2)NC1=O (centres undefined),-1.9,-8.9%,?,31.6µM*,5.8%,-26.6%
Cc1cc(OCC(=O)NC(C)C)c2c(C)cc(=O)oc2c1,.,.,17.8%,.,.,.
Cc1nc2ccc(C(=O)NCCCN(C)C)cc2nc1C,.,.,-5.3%,.,.,.
COc1ccc(C(=O)N2CCC[C@H]2c2nc(-c3ccc(OC)c(OC)c3)no2)cc1OC,.,.,4.8%,.,.,.
CCOC(=O)c1ccc(N2C(=O)c3n[nH]c(-c4ccco4)c3C2c2cccc([N+](=O)[O-])c2)cc1 (centres undefined),-17.5,0.8%,31.6µM*,13.1%,?,-14.6%
C/C(=N\Nc1ccc(Br)cc1)c1ccc2c(c1)Cc1ccccc1-2,.,.,10µM*,.,.,.
COc1ccc(NC(=O)CNC(=O)Cn2c(C)cc3ccccc3c2=O)c(OC)c1,-8.2,-19.9%,-21.2%,79.4µM*,-15.6%,116.5%
C(=N\Nc1ccccc1)/c1ccc(N2CCOCC2)cc1,.,-3.1%,14.1µM*,6.6%,-6.2%,16.5%
Cc1ccc(C(c2c(O)nc3n(c2=O)CCS3)c2c(O)nc3n(c2=O)CCS3)cc1,-26.5,-33.6%,-28.4%,34.7%,-12.7%,?
COc1ccccc1C(=O)OC1=CN(C(C)C)S(=O)(=O)c2ccccc21,.,.,44.6%,.,.,.
Cn1c(CO[C@H]2CN(Cc3ccc4c(c3)OCCO4)C[C@H]2F)nc2ccccc21,.,.,51.1%[176 µM],.,.,.
SMILES,PI5P4K alpha inh,Pol kappa inh,12-LOX inh,POLB inh,Pol eta inh,POLI inh
COc1cc(NC(=O)CSc2ccc(-c3sc(C)nc3C)nn2)cc(OC)c1,.,-14.7%,-24.6%,?,-3.9%,-11.8%
COc1ccccc1CNC(=O)c1ccccc1,.,.,-6.3%,.,.,.
Cc1ccc(C(=O)c2c(C)oc3c2C(=O)C(=O)c2ccccc2-3)cc1,-12.8,-4.5%,.,-25.3%,44.7µM*,-45.3%
CCOC(=O)Nc1ccc(C(=O)Oc2ccccc2)c(O)c1,.,-12.8%,?,2.9%,-10.6%,?
COc1cccc(-c2noc(-c3ccc(NCCn4cccn4)nc3)n2)c1OC,.,.,2.8%,.,.,.
CCOC(=O)C1=C(c2ccccc2)N=c2s/c(=C\c3ccco3)c(=O)n2C1c1cccs1 (centres undefined),.,?,?,10µM*,79.4µM*,20µM*
COc1ccc(NS(=O)(=O)c2ccc(NC(=S)NC(=O)c3cccc(F)c3)cc2)nn1,-4.0,4.4%,39.8µM*,4.8%,-6.3%,19.1%
CCCCN1CC(O)=C(c2nc(-c3ccc(Br)cc3)cs2)C1=N,-1.6,1.1%,-20.1%,5.01µM*,?,14.2%
S=c1[nH]c(-c2ccccc2)cn1/N=C/c1cccs1,-17.7,-11.7%,-19.5%,-3.9%,-13.2%,49.8%
Cc1ccc(NC(=O)CSCc2cc(=O)n3ccsc3n2)cc1C,.,.,-11.7%,.,.,.
COc1ccc(NC(=O)c2cc(-c3ccccc3O)on2)cc1OC,.,.,0.631µM*,.,.,.
CCOc1cc(/C=C2\C(=O)N(c3ccc(C(N)=O)cc3)N=C2C)ccc1OC(=O)c1cccs1,-25.2,-5.1%,.,0.1%,50.1µM*,?
C[S+](=O)([O-])CCn1ncc2cc(OCc3cccc(-c4ccc(Cl)cc4)c3)ccc21,.,.,-10.8%[176 µM],.,.,.
CCOC(=O)/C=C1/SCC(=O)N1Cc1ccc(Br)cc1,4.8,-3.8%,0.4%,.,-10.5%,-13.8%
CCCCn1c(N)c(N(CC(C)C)C(=O)c2cc(-c3ccc(OC)c(OC)c3)nc3ccccc23)c(=O)[nH]c1=O,2.2,-12.4%,?,.,-5.6%,22.6%
COC(=O)C1=C(C)N(Cc2ccc(Cl)cc2)C(=S)NC1c1ccc(Cl)cc1 (centres undefined),.,.,31.6µM*,.,.,.
COc1cccc(=O)c2c(C)n(C)c(C)c12,-13.9,?,6.3%,25.1µM*,?,39.8µM*
O=C(CCCCCCC(=O)N/N=C/c1ccc(Cl)cc1)N/N=C/c1ccc(Cl)cc1,.,.,13.6%,.,.,.
O=C(CCN1C(=O)/C(=C/C=C/c2ccccc2)SC1=S)Nc1nccs1,-12.8,-7.6%,?,4.2%,18.1%,?
Fc1ccc(-[n+]2nc(Nc3ccccc3)sc2-c2c(Cl)cccc2Cl)cc1,-14.0,1.4%,?,40.1%,-29.7%,?
CC(/C=C/c1ccccc1)=N\NC(N)=S,-0.8,-1.1%,11.2µM*,2.1%,-2.5%,5.2%
CCOc1ccccc1-n1nnnc1SCC(=O)NC(=O)NCc1ccco1,.,?,-16.0%,22.4µM*,?,?
CCOc1ccc(/C=C/C(=O)Oc2ccc(Br)cc2)cc1,.,.,2.1%,.,.,.
COC(=O)C1=C(C)N(Cc2ccccc2)C(=S)NC1c1ccc(-c2ccccc2)cc1 (centres undefined),.,.,22.4µM*,.,.,.
COC(=O)c1c(NC(=O)c2nc3nc(C)cc(C(F)F)n3n2)sc2c1CCC2,.,-7.5%,-19.9%,30.1%,-4.7%,?
Cc1[nH]n(-c2ccccc2)c(=O)c1/C=N/Nc1nncc(-c2ccccc2)n1,.,-7.6%,15.8µM*,25.3%,-6.4%,23.6%
